From PubChem BioAssay (NCI)
About 83,000 compounds went through this panel and 20% of them were active in at least one assay; those are over-represented in the sample as a whole.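 96-well plates, one dose, 48 hours. Percent growth reported; active if below 10.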 Calls of active or inactive are those of the source.

Experiments:
Assay in all cases: NCI-60 one-dose screen, 48 h (100 = growth as untreated, 0 = no growth, -100 = all killed)
EKVX NSCLC = conditions: 10 µM unless noted
SN12C renal = conditions: 10 µM unless noted
UO-31 renal = conditions: 10 µM unless noted
TK-10 renal = conditions: 10 µM unless noted
ACHN renal = conditions: 10 µM unless noted
CAKI-1 renal = conditions: 10 µM
CCRF-CEM leukemia = conditions: 10 µM unless noted
MOLT-4 leukemia = conditions: 10 µM unless noted
SR leukemia = conditions: 10 µM unless noted
RPMI-8226 leukemia = conditions: 10 µM unless noted
OVCAR-8 ovarian = conditions: 10 µM unless noted
OVCAR-5 ovarian = conditions: 10 µM unless noted
OVCAR-4 ovarian = conditions: 10 µM unless noted
SK-OV-3 ovarian = conditions: 10 µM unless noted
IGROV1 ovarian = conditions: 10 µM unless noted
HS 578T breast = conditions: 10 µM unless noted
NCI/ADR-RES ovarian = conditions: 10 µM unless noted
A498 renal = conditions: 10 µM unless noted

Measured: growth

CCN1CCN(c2cc(C(=O)Nc3nc4ccc(Oc5ccnc(C(=O)NC)c5)cc4s3)cc(C(F)(F)F)c2)CC1
inactive: EKVX NSCLC 92.5% | SN12C renal 75.2% | TK-10 renal 100% | ACHN renal 66% | CAKI-1 renal 84.5% | CCRF-CEM leukemia 65% | MOLT-4 leukemia 52.3% | RPMI-8226 leukemia 33% | OVCAR-8 ovarian 92.4% | OVCAR-5 ovarian 101% | OVCAR-4 ovarian 67.9% | SK-OV-3 ovarian 109% | IGROV1 ovarian 95.8% | HS 578T breast 93.1% | NCI/ADR-RES ovarian 99.6%
active: UO-31 renal -63.3% | SR leukemia -3.58%

C=CCn1c(SCC(=O)Nc2cccc(C(=O)/C=C/c3ccc(OC)c(OC)c3)c2)nc2ccccc2c1=O
inactive: EKVX NSCLC 100% | SN12C renal 96.8% | UO-31 renal 74.6% | TK-10 renal 116% | ACHN renal 92.2% | CAKI-1 renal 75.7% | A498 renal 89.3% | CCRF-CEM leukemia 78.5% | RPMI-8226 leukemia 38.7% | OVCAR-8 ovarian 89.5% | OVCAR-4 ovarian 87.6% | SK-OV-3 ovarian 108% | IGROV1 ovarian 90.5% | HS 578T breast 88.9% | NCI/ADR-RES ovarian 91.8%

COc1ccc2c(c1)c(-c1nn3c(=O)cc(-c4ccccc4)nc3s1)cn2C
active: A498 renal 4.32%
inactive: EKVX NSCLC 85.3% | SN12C renal 45.2% | UO-31 renal 38.1% | TK-10 renal 64.1% | ACHN renal 44.3% | CAKI-1 renal 46.6% | CCRF-CEM leukemia 34.7% | OVCAR-8 ovarian 51% | OVCAR-5 ovarian 66% | OVCAR-4 ovarian 67.4% | SK-OV-3 ovarian 49.6% | IGROV1 ovarian 54.3% | HS 578T breast 27% | NCI/ADR-RES ovarian 27.8%

Fc1ccccc1/C=C(/C1=NCCN1)n1cnc2ccccc21
inactive: EKVX NSCLC 95% | SN12C renal 97.4% | UO-31 renal 85.3% | TK-10 renal 99.4% | ACHN renal 97% | CAKI-1 renal 84.1% | CCRF-CEM leukemia 108% | MOLT-4 leukemia 106% | SR leukemia 91.7% | RPMI-8226 leukemia 96.9% | OVCAR-8 ovarian 99.6% | OVCAR-5 ovarian 94.8% | OVCAR-4 ovarian 90.9% | SK-OV-3 ovarian 93.1% | IGROV1 ovarian 95.6% | HS 578T breast 93.3% | NCI/ADR-RES ovarian 104%

C=CCn1c(SCC(=O)c2ccc(OC)cc2)nnc1-c1ccc(OC)cc1
inactive: EKVX NSCLC 96.4% | SN12C renal 97.6% | UO-31 renal 92.1% | TK-10 renal 105% | ACHN renal 104% | CAKI-1 renal 88.3% | CCRF-CEM leukemia 107% | MOLT-4 leukemia 96.1% | SR leukemia 96.1% | RPMI-8226 leukemia 98.4% | OVCAR-8 ovarian 99.9% | OVCAR-5 ovarian 96.7% | OVCAR-4 ovarian 98% | SK-OV-3 ovarian 105% | IGROV1 ovarian 103% | HS 578T breast 103%

COc1cc2c3c(n(CCCNC4CCC4)c(=O)c2cc1OC)-c1cc2c(cc1C3=O)OCO2
inactive: TK-10 renal 98.8% | A498 renal 74.4% | HS 578T breast 84.1%
active: EKVX NSCLC -38.4% | SN12C renal -48.9% | UO-31 renal -70.9% | ACHN renal -89.7% | CAKI-1 renal -82.2% | CCRF-CEM leukemia -6.07% | RPMI-8226 leukemia -39.1% | OVCAR-8 ovarian -49.8% | OVCAR-5 ovarian -72.4% | OVCAR-4 ovarian -57.9% | IGROV1 ovarian -53.3% | NCI/ADR-RES ovarian -32.4%

C=CCn1c(SCC(=O)Nc2cccc(C(=O)/C=C/c3ccc(Br)cc3)c2)nc2ccccc2c1=O
inactive: EKVX NSCLC 106% | SN12C renal 88.8% | UO-31 renal 71.2% | TK-10 renal 102% | ACHN renal 84.5% | CAKI-1 renal 73.7% | A498 renal 89.3% | CCRF-CEM leukemia 95.5% | OVCAR-8 ovarian 81.6% | OVCAR-5 ovarian 96.2% | OVCAR-4 ovarian 87.9% | SK-OV-3 ovarian 108% | IGROV1 ovarian 93.6% | HS 578T breast 83.3% | NCI/ADR-RES ovarian 91.5%

CC1(COc2ccc3ncc(C#Cc4cncc(C(=O)Nc5cc(C(C)(C)C)on5)c4)n3n2)COC1
inactive: EKVX NSCLC 41.5% | SN12C renal 30.4% | UO-31 renal 26.9% | TK-10 renal 91.6% | ACHN renal 30.6% | CAKI-1 renal 35.4% | CCRF-CEM leukemia 39.5% | MOLT-4 leukemia 45.6% | SR leukemia 34% | RPMI-8226 leukemia 47.3% | OVCAR-8 ovarian 35.5% | OVCAR-5 ovarian 55.9% | OVCAR-4 ovarian 55.6% | SK-OV-3 ovarian 61.2% | IGROV1 ovarian 25% | HS 578T breast 15.1%

CC1CCc2c(sc3nc(SCC(=O)N/N=C/c4cccc(O)c4O)n(-c4ccccc4)c(=O)c23)C1 (stereo not drawn)
inactive: EKVX NSCLC 85.6% | SN12C renal 84% | UO-31 renal 73.2% | TK-10 renal 116% | ACHN renal 71.9% | CAKI-1 renal 76.3% | CCRF-CEM leukemia 91.9% | MOLT-4 leukemia 85% | SR leukemia 81% | RPMI-8226 leukemia 89.1% | OVCAR-8 ovarian 90.6% | OVCAR-5 ovarian 93.6% | OVCAR-4 ovarian 84.7% | SK-OV-3 ovarian 107% | IGROV1 ovarian 92.9% | HS 578T breast 95.8% | NCI/ADR-RES ovarian 89.1%

CS(=O)(=O)c1ccc2c(c1)c1c(n2C(=O)c2ccc(Cl)cc2)CCCC1
active: HS 578T breast -0.806%
inactive: EKVX NSCLC 59.7% | SN12C renal 41.2% | UO-31 renal 40.3% | TK-10 renal 67.6% | ACHN renal 43.6% | CAKI-1 renal 37.1% | A498 renal 38.2% | CCRF-CEM leukemia 25.4% | RPMI-8226 leukemia 15.4% | OVCAR-8 ovarian 35.3% | OVCAR-5 ovarian 50.3% | OVCAR-4 ovarian 66.4% | SK-OV-3 ovarian 90.3% | IGROV1 ovarian 46.2% | NCI/ADR-RES ovarian 25.7%

COc1ccc(-c2no[n+]([O-])c2Nc2ccccc2Br)cc1
inactive: EKVX NSCLC 96.1% | SN12C renal 90.4% | UO-31 renal 69.6% | TK-10 renal 145% | ACHN renal 89.2% | CAKI-1 renal 86% | A498 renal 113% | CCRF-CEM leukemia 109% | RPMI-8226 leukemia 93.7% | OVCAR-8 ovarian 90.3% | OVCAR-5 ovarian 108% | OVCAR-4 ovarian 101% | SK-OV-3 ovarian 94.3% | HS 578T breast 88.9% | NCI/ADR-RES ovarian 94.9%

COc1cc2c3c(n(CCCNC4CCCC4)c(=O)c2cc1OC)-c1cc2c(cc1C3=O)OCO2
inactive: UO-31 renal 76.2% | CAKI-1 renal 11.7% | A498 renal 80.3% | OVCAR-4 ovarian 71.9% | SK-OV-3 ovarian 80.7% | HS 578T breast 93.3% | NCI/ADR-RES ovarian 51.9%
active: EKVX NSCLC -67.4% | SN12C renal -60.9% | TK-10 renal -97% | ACHN renal -95.5% | CCRF-CEM leukemia -13.8% | RPMI-8226 leukemia -40.1% | OVCAR-8 ovarian -70.2% | IGROV1 ovarian -48.7%

CN1CCN(c2nc(-c3cnc4ccccc4n3)cc3ccccc23)CC1
inactive: EKVX NSCLC 84.9% | SN12C renal 72.6% | UO-31 renal 63.2% | TK-10 renal 99.9% | ACHN renal 84% | CAKI-1 renal 64.1% | CCRF-CEM leukemia 55.6% | MOLT-4 leukemia 54.9% | RPMI-8226 leukemia 56.7% | OVCAR-8 ovarian 89.7% | OVCAR-5 ovarian 91.1% | OVCAR-4 ovarian 100% | SK-OV-3 ovarian 92.1% | IGROV1 ovarian 73.7% | HS 578T breast 85.6% | NCI/ADR-RES ovarian 82.2%
active: SR leukemia 1.45%

CS(=O)(=O)c1nccc(-c2c(-c3ccc(F)c(OCc4ccc(F)cc4)c3)nc3sccn23)n1
inactive: EKVX NSCLC 28.4% | SN12C renal 86.2% | UO-31 renal 80.1% | TK-10 renal 105% | ACHN renal 91.3% | CAKI-1 renal 81.5% | A498 renal 76.6% | CCRF-CEM leukemia 79.4% | OVCAR-8 ovarian 92.1% | OVCAR-4 ovarian 99.1% | IGROV1 ovarian 82.1% | HS 578T breast 85.4% | NCI/ADR-RES ovarian 98%

C=CCn1c(SCC(=O)Nc2cccc(C(=O)/C=C/c3ccccc3)c2)nc2ccccc2c1=O
active: RPMI-8226 leukemia 2.15%
inactive: EKVX NSCLC 99.3% | SN12C renal 91.1% | UO-31 renal 67.4% | TK-10 renal 116% | ACHN renal 93.9% | CAKI-1 renal 80.1% | A498 renal 92.9% | CCRF-CEM leukemia 72.1% | OVCAR-8 ovarian 83.3% | OVCAR-4 ovarian 88% | SK-OV-3 ovarian 122% | IGROV1 ovarian 87.6% | HS 578T breast 99.2% | NCI/ADR-RES ovarian 87.1%

CN1CCN(Cc2ccc(NC(=O)c3cncc(C#Cc4[nH]nc5ncncc45)c3)cc2C(F)(F)F)CC1
inactive: EKVX NSCLC 108% | SN12C renal 48.1% | UO-31 renal 82.8% | TK-10 renal 94.7% | ACHN renal 59.1% | CAKI-1 renal 59.4% | CCRF-CEM leukemia 51% | MOLT-4 leukemia 47.2% | SR leukemia 48% | RPMI-8226 leukemia 45.2% | OVCAR-8 ovarian 88.7% | OVCAR-5 ovarian 77.7% | OVCAR-4 ovarian 88.5% | SK-OV-3 ovarian 60.8% | IGROV1 ovarian 38.2% | HS 578T breast 45.9% | NCI/ADR-RES ovarian 105%

CCOC(=O)c1c(Nc2ccccc2)nn2c(-c3ccc(OC)c(OC)c3)ccnc12
inactive: EKVX NSCLC 77.1% | SN12C renal 67.9% | UO-31 renal 42.9% | TK-10 renal 80.6% | ACHN renal 54.8% | CAKI-1 renal 44.4% | CCRF-CEM leukemia 30.9% | MOLT-4 leukemia 36.5% | SR leukemia 23.6% | RPMI-8226 leukemia 30.4% | OVCAR-8 ovarian 50.5% | OVCAR-5 ovarian 84.7% | OVCAR-4 ovarian 72.4% | SK-OV-3 ovarian 72% | IGROV1 ovarian 102% | HS 578T breast 49.4% | NCI/ADR-RES ovarian 48.9%

C/C(Cc1ccc(Cl)cc1)=C(/c1ccccc1)c1ccc(OCCN)cc1
inactive: EKVX NSCLC 98.7% | SN12C renal 103% | UO-31 renal 89.7% | TK-10 renal 100% | ACHN renal 99.4% | CAKI-1 renal 92.5% | A498 renal 95.8% | CCRF-CEM leukemia 110% | OVCAR-8 ovarian 101% | OVCAR-5 ovarian 97.4% | OVCAR-4 ovarian 101% | SK-OV-3 ovarian 117% | IGROV1 ovarian 98.3% | HS 578T breast 97.1% | NCI/ADR-RES ovarian 94.8%
